# An excerpt weighted towards active compounds, which were near 12% of everything screened.
# PLK1 PBD block: qHTS for Inhibitors of PLK1-PDB (polo-like kinase 1 - polo-box domain): Primary Screen. Plk1 PBD binding of FITC phosphopeptide, fluorescence polarization. Potency, µM, hits mostly inhibitors. hit rate 2.8% among 360,000. AID 720504, 2013; also: series mostly up to about 57 µM; nearly all actives have a fitted effect of over 65% in size
# JMJD2A Tudor: qHTS Assay for Inhibitors of JMJD2A-Tudor Domain; Lysine-specific demethylase 4A (Homo sapiens), O75164; AlphaScreen JMJD2A-Tudor / H3K4me3 peptide binding; Potency, µM (highest dose often 114 µM), most hits filed as inhibitors; hit rate 4.4% among 390,000; AID 504339, 2011; also: nearly all actives have a fitted effect of over 50% in size
# Sfp inh: qHTS Assay for Inhibitors of Bacillus subtilis Sfp phosphopantetheinyl transferase (PPTase); Biochemical Sfp PPTase activity, qHTS; Potency, µM, usual class: inhibitors; hit rate 3.5% among 310,000; AID 1490, 2009;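 also: the enzyme is Sfp with the accession as filed and its product quenches rhodamine fluorescence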
#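 With Hepes-Na pH 7.6 buffer containing 10 mM MgCl2, Sfp (15 nM) modified BHQ-2-YbbR (12.5 uM) using rhodamine-CoA (5 uM). Two reads 30 minutes apart at 525/598 nm yielded each well's rate.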
# G9a block: qHTS Assay for Inhibitors of Histone Lysine Methyltransferase G9a. Potency, µM (series often up to 102 µM), most hits filed as inhibitors. G9a H3K9 monomethylation, AlphaScreen, 2 h. hit rate 8.8% among 350,000; also: nearly all actives have a fitted effect of over 75% in size
#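 Step 1: enzyme (final 20 nM) with compound, 15 min RT. Step 2: substrate peptide 500 nM and SAM 20 uM, 2 h RT. Step 3: anti-H3K9me1 antibody and AlphaScreen beads, 10 min, then plate read.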
# HP1b binding inh: HTS for Inhibitors of HP1-beta Chromodomain Interactions with Methylated Histone Tails | Chromobox protein homolog 1 (Homo sapiens), P83916 | Potency, µM (doses to about 114 µM), most hits filed as inhibitors | hit rate 0.56% among 390,000 | AID 540317, 2011 | AlphaScreen HP1-beta / biotin-H3K9me3 peptide binding; also: nearly all actives have a fitted effect of over 70% in size
#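 AlphaScreen: HP1-beta (50 nM) preformed 30 min with biotin-H3(1-18)K9me3 peptide (50 nM) in PBS pH 7.4, 0.01% Tween-20. Compound added for 30 min at RT, then streptavidin donor/nickel chelate acceptor beads (10 ug/mL) for 30 min.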
# BAZ2B block: qHTS Assay for Inhibitors of BAZ2B; AlphaScreen BAZ2B-H3K14Ac peptide displacement; Potency, µM (titrated, usually from 114 µM), most hits filed as inhibitors; hit rate 4.4% among 360,000; also: nearly all actives have a fitted effect of over 60% in size
#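 Multi-concentration screen (max 110 uM) measuring displacement of acetylated histone H3 peptide from BAZ2B by AlphaScreen, using 50 nM protein, 50 nM peptide and 10 ug/mL streptavidin donor plus Ni-chelate acceptor beads.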
# A number is an active result; n = inactive; u = inconclusive; x = not tested or not shown; ! = repeats disagree; [ ] = remark or other dose. Calls follow the shape of the dose curve; as a rule, active = well fitted curve in the direction sought with a large enough effect; inconclusive = small, poorly fitted or top-dose-only effect, or another doubt; inactive = no such curve, though single readings can be large; an effect the other way counts as inactive or inconclusive.
SMILES,PLK1 PBD block,JMJD2A Tudor,Sfp inh,G9a block,HP1b binding inh,BAZ2B block
CC(=O)CCc1ccc(OCC(O)CNC2CCCc3ccccc32)cc1 (stereo not given),n,3.55µM,n,u,n,u
CC(C(Sc1ccccc1N)c1ccccc1)[N+](=O)[O-] (stereo not given),1.9µM,20µM,4µM,3.2µM,u,n
Cc1cc2c(OCC(O)CNC3CCCCC3)cccc2[nH]1 (stereo not given),n,u,n,u,n,n
COc1ccccc1CNC(=O)COC(=O)Cc1ccc(Cl)cc1,n,n,n,n,n,n
COc1ccc(CCNC(=O)Cn2c(=O)cc(C(F)(F)F)c3c(C)nn(C)c32)cc1OC,x,n,x,n,n,n
CC(C)(C)c1ccccc1OCCOCCNCc1ccccc1,n,22.4µM,n,14.1µM,u,79.4µM
Cc1ccc(-c2nn(CC(=O)NC3CCCCC3)c3c2cnc2ccc(F)cc23)cc1C,x,n,x,n,n,n
CC(=O)C1=C(O)C(=O)N(Cc2ccccc2)C1c1cccc([N+](=O)[O-])c1 (stereo not given),n,n,n,u,n,n
O=C(OCC1CCCO1)c1ccc2c(c1)N(Cc1c(F)cccc1Cl)C(=O)c1ccccc1S2(=O)=O (stereo not given),x,n,x,n,n,n
COC(=O)c1ccc2nc(C)cc(Nc3ccc(N(C)C)cc3)c2c1,n,u,n,50µM,n,40µM
CN(C)CCCN(C(=O)c1ccc2c(c1)CCCC2)c1nc2c(F)cccc2s1,n,45µM,40µM,u,u,u
O=C(Nc1nccs1)C1CCN(S(=O)(=O)c2cccnc2)CC1,n,n,n,n,n,n
Cc1ccc(S(=O)(=O)N[C@H]2COC(=O)C/C=C\[C@@H](C)[C@H](NS(=O)(=O)c3ccc(C)cc3)COC(=O)C/C=C\[C@H]2C)cc1,x,x,n,x,x,x
O=C(NCc1cccnc1)c1ccc(-c2ccc(Cl)cc2)o1,n,n,n,u,n,n
CCC(CO)Oc1cc(NCc2ccccc2OC)c2ncn(C(C)C)c2c1 (stereo not given),n,u,x,x,n,x
CCOc1ccc(C2N(c3cc(C)on3)C(=O)C3CCCN32)cc1OC (stereo not given),27µM,35µM,n,u,u,n
Cn1ncc(Br)c1NC(=O)Nc1ccc(Cl)cc1,n,n,n,n,n,n
Nc1ccc(Cc2ccc(N)c(O)c2)cc1O,n,40µM,n,50µM,u,u
CCOc1ccc2nc(NC(=O)Cn3c(C)csc3=O)sc2c1,n,n,x,39.8µM,n,n
O=C1NC(c2cccs2)Nc2ccccc21 (stereo not given),2.7µM,u,n,u,n,n
COc1ccc(S(=O)(=O)c2cc3cc(C(C)(C)C)cc(O)c3oc2=O)cc1,x,u,x,16µM,n,25µM
COc1ccccc1N1CCN(C(=O)CSc2nc3ccccc3[nH]2)CC1,n,n,n,7.94µM,n,n
COc1ccc(F)cc1S(=O)(=O)n1cc(C)nc1-c1ccccc1,4.2µM,22µM,n,n,n,n
O=C(NC(=S)NC1CCCCC1)c1ccc(F)cc1,n,n,n,n[12.7 µM],n,u
C[C@@H]1C[C@@H]([C@@H](C)CC2CC(=O)NC(=O)C2)C(=O)[C@@H](C)C1,x,x,n,n,x,x
SMILES,PLK1 PBD block,JMJD2A Tudor,Sfp inh,G9a block,HP1b binding inh,BAZ2B block
COC(=O)/C=C1/S/C(=N/NC(=O)c2ccccc2)NC1=O,n,n,n,u,n,n
C#CCSc1nsc(SCC#C)c1C#N,u,56.2µM,n,n[12.7 µM],u,n
CCOc1ccc(N=Cc2ccc3ccccc3c2)cc1,n,n,n,n,n,n
COc1ccc(Cc2c(C(C)(C)C)nc3ccc(Cl)cn23)c(C)c1,n,x,x,x,x,x
CCCC1CCc2c(sc(N)c2C(N)=O)C1 (stereo not given),27µM,u,u,32µM,u,u
Cc1ccc(NC(=O)CN(C)C(C)C(=O)Nc2ccc(S(=O)(=O)N3CCCC3)cc2)cc1 (stereo not given),n,n,x,n[2.33 µM],n,n
CC(=NCCc1ccccc1)C1=C(O)CSC1=O,12µM,n[11.4 µM],n,n,n,n
COCCCNC(=O)CSc1nc2cc3c(cc2c(=O)n1CCCCCC(=O)NCc1ccc2c(c1)OCO2)OCO3,x,n,x,n,n,n
Cc1ccc(NC(=O)N2CCN(c3cc(-c4noc(C)n4)ccc3C)CC2)c(F)c1,x,n,x,n,n,n
Cc1ccc(CNC(=O)CSc2nc(N3CCCCC3)nc(N3CCCCC3)n2)cc1,27µM,n[11.4 µM],n,n,n,n
CN1OC[C@@H]2CN(Cc3ccccc3)[C@H](c3cccc(-c4ccc(C#N)cc4)c3)C[C@@H]21,n,n,x,x,n,x
COc1ccc(C(=O)C/C(=C\C(=O)c2ccc(C)cc2)c2ccccc2)cc1,n,n,n,n,n,n
Cc1cc(NC(=O)CSc2nnc(CNc3cccc(C(F)(F)F)c3)n2Cc2ccco2)no1,n,n,n,n,n,n
S=C(Nc1cc(Cl)ccc1Cl)Nn1cnnc1,21.2µM,n,17.8µM,7.94µM,n,n
Cc1ccccc1-c1nc(S(=O)(=O)c2ccccc2)c(NCCCN2CCOCC2)o1,n,n,x,x,n,x
c1ccc(CCNc2ccc3nncn3n2)cc1,n,n,n,n,n,n
CC1CN2C(c3ccc(Cl)cc3)=CSC2=N1 (stereo not given),n,n,n,45µM,n,n
O=C(c1cccs1)N1N=C(c2ccccc2)CC1c1ccccc1 (stereo not given),n,n,40µM,n,n,n
CCc1ccc(NC(=S)Nc2cc(C(=O)O)ccc2N2CC3CC(C2)c2cccc(=O)n2C3)cc1 (stereo not given),n,n,56.2µM,u,n,x
